According to the supplement of paper PMC10849652:
Targets with a hit are over-represented here; the source holds about 8,800 in all. About 0.5% of all pairs of compound and target were hits. Values without a mark were called inactive.

compound: Cc1nc(Nc2n[nH]c3c2CN(C(=O)N[C@H](CN(C)C)c2ccccc2)C3(C)C)c2sccc2n1; test: log2 fold change, soluble protein after heating vs DMSO (PISA); higher = thermal stabilisation; K562 lysate, 10 uM; active = over 0.2 and 3.5 SD of the protein, either way, in both replicates (recomputed)
Summary of the method: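 Dounce homogenisation of K562 pellets in PBS pH 7.4 with 1 mM MgCl2 produced a crude extract, used at 1 mg/mL protein. Exposure to 10 μM compound lasted 30 min, and aliquots were then heated for 3 min across 48°C-58°C, pooled and brought to 0.5% NP-40 at 4°C. The supernatant after 21,000xg for 90 min was quantified by TMTpro 16plex LC-MS/MS with channel sums equalised. Duplicate values are given as log-two fold change in thermal stability relative to solvent controls.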

Chain of UniProt P61011 (P61011 whole entry, looked up): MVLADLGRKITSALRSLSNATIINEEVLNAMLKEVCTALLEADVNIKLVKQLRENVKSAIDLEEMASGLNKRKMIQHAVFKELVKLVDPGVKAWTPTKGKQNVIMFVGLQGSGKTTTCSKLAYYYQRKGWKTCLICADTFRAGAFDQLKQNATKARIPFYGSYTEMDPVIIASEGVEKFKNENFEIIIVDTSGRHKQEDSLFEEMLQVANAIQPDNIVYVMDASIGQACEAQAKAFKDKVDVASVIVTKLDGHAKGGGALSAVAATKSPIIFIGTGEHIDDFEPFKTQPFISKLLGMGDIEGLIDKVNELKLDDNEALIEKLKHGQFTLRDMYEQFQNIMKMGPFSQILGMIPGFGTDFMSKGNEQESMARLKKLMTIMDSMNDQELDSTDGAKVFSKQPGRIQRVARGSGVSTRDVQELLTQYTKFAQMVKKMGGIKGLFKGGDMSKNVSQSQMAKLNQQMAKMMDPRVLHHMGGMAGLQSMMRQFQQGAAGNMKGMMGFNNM
Chain of UniProt Q13573 (Q13573 whole entry, looked up): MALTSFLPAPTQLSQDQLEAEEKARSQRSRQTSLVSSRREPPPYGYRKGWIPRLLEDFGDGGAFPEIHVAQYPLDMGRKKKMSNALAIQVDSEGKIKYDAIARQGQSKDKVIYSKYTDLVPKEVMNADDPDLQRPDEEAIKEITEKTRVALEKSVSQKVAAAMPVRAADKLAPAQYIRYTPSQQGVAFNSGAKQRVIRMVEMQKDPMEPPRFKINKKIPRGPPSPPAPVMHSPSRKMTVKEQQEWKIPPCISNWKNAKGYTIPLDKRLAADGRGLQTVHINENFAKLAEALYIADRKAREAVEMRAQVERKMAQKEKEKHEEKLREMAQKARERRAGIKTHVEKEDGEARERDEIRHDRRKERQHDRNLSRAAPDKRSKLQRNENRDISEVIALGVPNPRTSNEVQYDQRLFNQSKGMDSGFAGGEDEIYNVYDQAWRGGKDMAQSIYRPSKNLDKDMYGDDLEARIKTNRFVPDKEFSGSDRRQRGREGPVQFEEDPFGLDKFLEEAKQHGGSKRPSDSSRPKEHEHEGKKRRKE
Chain of UniProt Q8NDV3 (Q8NDV3 whole entry, looked up): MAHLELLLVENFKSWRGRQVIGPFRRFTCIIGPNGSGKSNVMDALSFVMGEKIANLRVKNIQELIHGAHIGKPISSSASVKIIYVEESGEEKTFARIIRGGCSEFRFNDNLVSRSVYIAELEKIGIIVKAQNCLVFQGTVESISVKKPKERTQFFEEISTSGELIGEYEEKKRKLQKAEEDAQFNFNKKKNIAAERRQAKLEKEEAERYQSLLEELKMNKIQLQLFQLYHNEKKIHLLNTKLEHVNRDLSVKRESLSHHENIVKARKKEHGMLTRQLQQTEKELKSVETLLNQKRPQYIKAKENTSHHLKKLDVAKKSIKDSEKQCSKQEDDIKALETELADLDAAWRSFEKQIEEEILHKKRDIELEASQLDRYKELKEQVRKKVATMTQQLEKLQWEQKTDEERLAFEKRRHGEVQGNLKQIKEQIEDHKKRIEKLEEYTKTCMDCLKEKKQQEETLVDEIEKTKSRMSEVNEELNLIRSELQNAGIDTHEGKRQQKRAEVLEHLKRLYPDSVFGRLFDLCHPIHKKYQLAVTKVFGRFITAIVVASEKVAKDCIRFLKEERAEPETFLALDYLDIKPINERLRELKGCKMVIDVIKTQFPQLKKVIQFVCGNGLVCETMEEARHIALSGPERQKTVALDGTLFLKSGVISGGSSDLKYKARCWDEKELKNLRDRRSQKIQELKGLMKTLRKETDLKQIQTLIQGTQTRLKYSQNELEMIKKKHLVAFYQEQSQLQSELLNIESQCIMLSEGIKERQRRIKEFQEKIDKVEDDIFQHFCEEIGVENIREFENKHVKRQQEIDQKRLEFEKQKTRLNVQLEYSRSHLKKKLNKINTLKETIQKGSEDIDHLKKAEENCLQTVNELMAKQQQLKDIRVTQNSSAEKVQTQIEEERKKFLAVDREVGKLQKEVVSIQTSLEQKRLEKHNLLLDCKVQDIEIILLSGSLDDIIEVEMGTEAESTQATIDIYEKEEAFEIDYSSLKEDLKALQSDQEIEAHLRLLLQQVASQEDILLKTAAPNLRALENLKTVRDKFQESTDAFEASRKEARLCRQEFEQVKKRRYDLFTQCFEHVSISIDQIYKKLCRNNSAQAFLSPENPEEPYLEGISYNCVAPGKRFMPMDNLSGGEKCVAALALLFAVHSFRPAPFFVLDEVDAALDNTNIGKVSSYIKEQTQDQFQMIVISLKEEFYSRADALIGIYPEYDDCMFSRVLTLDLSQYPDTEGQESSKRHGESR
Chain of UniProt Q8NHG7 (Q8NHG7 whole entry, looked up): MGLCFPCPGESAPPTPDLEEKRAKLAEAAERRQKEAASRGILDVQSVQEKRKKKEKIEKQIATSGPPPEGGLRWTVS
Chain of UniProt Q9NYA1 (Q9NYA1 whole entry, looked up): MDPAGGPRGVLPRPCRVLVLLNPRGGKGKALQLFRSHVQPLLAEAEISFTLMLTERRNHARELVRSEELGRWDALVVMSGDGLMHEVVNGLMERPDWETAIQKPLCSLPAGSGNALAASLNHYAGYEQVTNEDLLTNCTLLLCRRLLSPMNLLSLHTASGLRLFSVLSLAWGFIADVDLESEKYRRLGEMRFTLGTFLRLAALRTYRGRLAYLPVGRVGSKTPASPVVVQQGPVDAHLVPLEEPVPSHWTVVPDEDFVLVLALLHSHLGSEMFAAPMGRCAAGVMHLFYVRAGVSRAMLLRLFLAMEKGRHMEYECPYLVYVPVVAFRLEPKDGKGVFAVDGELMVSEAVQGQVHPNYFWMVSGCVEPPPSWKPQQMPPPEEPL
Chain of UniProt Q16594 (Q16594 whole entry, looked up): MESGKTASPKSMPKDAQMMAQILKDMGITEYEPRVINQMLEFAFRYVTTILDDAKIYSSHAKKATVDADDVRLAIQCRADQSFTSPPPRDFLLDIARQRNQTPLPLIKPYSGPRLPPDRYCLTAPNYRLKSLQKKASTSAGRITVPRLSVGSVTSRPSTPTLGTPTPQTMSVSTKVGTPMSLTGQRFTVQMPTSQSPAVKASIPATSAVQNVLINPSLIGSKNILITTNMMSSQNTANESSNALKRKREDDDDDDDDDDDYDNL
Chain of UniProt Q96CQ1 (Q96CQ1 whole entry, looked up): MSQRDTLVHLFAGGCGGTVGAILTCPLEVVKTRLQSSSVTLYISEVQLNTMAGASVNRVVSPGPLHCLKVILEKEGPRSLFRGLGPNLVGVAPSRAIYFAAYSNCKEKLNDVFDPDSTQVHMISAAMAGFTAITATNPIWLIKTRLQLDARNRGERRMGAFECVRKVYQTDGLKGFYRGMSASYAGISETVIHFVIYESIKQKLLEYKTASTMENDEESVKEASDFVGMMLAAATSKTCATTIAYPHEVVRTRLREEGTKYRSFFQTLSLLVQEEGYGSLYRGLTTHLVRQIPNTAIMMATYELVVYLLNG
Chain of UniProt Q9UQE7 (Q9UQE7 whole entry, looked up): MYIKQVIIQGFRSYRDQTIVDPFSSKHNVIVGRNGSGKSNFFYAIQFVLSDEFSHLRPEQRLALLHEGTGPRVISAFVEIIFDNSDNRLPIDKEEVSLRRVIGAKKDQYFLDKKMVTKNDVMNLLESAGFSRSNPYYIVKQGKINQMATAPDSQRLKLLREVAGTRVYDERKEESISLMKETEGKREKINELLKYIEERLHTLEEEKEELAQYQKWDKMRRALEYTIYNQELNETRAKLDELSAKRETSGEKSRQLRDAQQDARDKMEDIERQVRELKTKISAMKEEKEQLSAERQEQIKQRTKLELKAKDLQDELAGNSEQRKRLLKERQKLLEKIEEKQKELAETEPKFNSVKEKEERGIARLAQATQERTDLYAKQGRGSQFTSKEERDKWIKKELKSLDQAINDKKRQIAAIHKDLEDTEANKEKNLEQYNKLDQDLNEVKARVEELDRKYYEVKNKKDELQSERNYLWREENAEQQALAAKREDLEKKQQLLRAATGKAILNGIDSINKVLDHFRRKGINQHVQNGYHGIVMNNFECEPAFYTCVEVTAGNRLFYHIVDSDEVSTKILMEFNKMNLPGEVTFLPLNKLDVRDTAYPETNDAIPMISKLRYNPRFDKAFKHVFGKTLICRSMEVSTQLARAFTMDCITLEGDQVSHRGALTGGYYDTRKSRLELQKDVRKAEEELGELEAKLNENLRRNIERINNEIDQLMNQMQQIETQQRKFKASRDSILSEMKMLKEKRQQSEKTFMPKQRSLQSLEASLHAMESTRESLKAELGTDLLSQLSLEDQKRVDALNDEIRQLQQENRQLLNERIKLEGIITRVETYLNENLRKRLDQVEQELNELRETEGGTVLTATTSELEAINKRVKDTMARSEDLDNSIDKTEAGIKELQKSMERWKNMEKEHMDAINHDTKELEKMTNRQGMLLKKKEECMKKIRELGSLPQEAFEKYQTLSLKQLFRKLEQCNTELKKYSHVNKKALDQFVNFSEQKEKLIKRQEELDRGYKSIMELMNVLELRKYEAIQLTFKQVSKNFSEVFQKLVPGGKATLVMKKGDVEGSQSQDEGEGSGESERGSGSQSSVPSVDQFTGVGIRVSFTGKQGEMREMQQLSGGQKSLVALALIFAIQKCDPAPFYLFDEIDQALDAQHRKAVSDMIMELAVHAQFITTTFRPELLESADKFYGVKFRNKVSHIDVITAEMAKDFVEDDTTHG
Chain of UniProt Q9NP77 (Q9NP77 whole entry, looked up): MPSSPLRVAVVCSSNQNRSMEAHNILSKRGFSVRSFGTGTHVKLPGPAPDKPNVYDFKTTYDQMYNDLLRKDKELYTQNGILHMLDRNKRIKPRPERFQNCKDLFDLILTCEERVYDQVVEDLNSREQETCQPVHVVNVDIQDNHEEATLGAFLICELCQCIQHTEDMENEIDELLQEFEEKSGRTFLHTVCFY
Chain of UniProt Q9HBM1 (Q9HBM1 whole entry, looked up): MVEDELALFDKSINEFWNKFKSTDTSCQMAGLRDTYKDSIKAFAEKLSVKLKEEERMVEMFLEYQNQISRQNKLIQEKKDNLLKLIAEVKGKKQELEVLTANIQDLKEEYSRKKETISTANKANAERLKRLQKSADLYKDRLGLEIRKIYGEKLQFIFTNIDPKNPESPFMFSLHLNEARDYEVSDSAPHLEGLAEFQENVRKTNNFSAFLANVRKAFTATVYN

SLC11A2 isoform 3 (UniProt P49281) and SLC12A6 (UniProt Q9UHW9) are within 0.2 log units of each other in log2 fold change: -0.108 for the first, 0 for the second.

TAF9 (UniProt Q16594) and SKA1 (UniProt Q96BD8) are within 0.2 log units of each other in log2 fold change: 0.049 for the first, 0.052 for the second.

SMTN isoform 6 (UniProt P53814) and SHC1 isoform 6 (UniProt P29353) are within 0.2 log units of each other in log2 fold change: 0.134 for the first, 0.011 for the second.

SPIRE1 (UniProt Q08AE8) and SNW1 (UniProt Q13573) are within 0.2 log units of each other in log2 fold change: 0.011 for the first, -0.009 for the second.

SLC25A32 (UniProt Q9H2D1) and TARBP2 (UniProt Q15633) are within 0.2 log units of each other in log2 fold change: 0.033 for the first, 0.019 for the second.

SYNE2 isoform 2 (UniProt Q8WXH0) and SMG5 (UniProt Q9UPR3) are within 0.2 log units of each other in log2 fold change: -0.034 for the first, 0.034 for the second.

SH3GL3 isoform 3 (UniProt Q99963) and STAU1 (UniProt O95793) are within 0.2 log units of each other in log2 fold change: -0.113 for the first, -0.024 for the second.

SMARCAD1 isoform 2 (UniProt Q9H4L7) and SLC25A36 (UniProt Q96CQ1) are within 0.2 log units of each other in log2 fold change: -0.008 for the first, -0.007 for the second.

SMARCA4 (UniProt P51532) and SP1 (UniProt P08047) are within 0.2 log units of each other in log2 fold change: 0.023 for the first, -0.02 for the second.

SMG1 (UniProt Q96Q15) and SPHK1 isoform 2 (UniProt Q9NYA1) are within 0.2 log units of each other in log2 fold change: 0.026 for the first, -0.034 for the second.

SMC1B isoform 3 (UniProt Q8NDV3) and SMG7 (UniProt Q92540) are within 0.2 log units of each other in log2 fold change: -0.041 for the first, -0.034 for the second.

SLC25A38 (UniProt Q96DW6) and SMC3 (UniProt Q9UQE7) are within 0.2 log units of each other in log2 fold change: -0.142 for the first, -0.01 for the second.

SVIP (UniProt Q8NHG7) and SPC25 (UniProt Q9HBM1) are within 0.2 log units of each other in log2 fold change: 0 for the first, -0.02 for the second.

SPATS2 (UniProt Q86XZ4) and SLC26A6 (UniProt Q9BXS9) are within 0.2 log units of each other in log2 fold change: 0.042 for the first, 0.05 for the second.

SRP54 (UniProt P61011) and SSB (UniProt E7ERC4) are within 0.2 log units of each other in log2 fold change: 0.006 for the first, 0.165 for the second.

Target SSU72 (UniProt Q9NP77) has a log2 fold change of -0.007.

STK24 (UniProt B4DR80) was tested, and the log2 fold change was 0.298 (active).
